Screening data deposited in PubChem by several laboratories.
Hits are enriched below; roughly 4.6% of the tested compounds scored in any of these assays.
HSF-1 act = increases HSF-1 driven luciferase reporter signal; NIH3T3-HGL HSF-1 luciferase reporter, MG132, 8 h; 100% = twice DMSO control signal; activation, % at 9 µM; hit rate 1.7% among 300,000; AID 504408;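 active means mean replicate activation of at least 50% with a set share of replicates each reaching 50%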;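 further: 0% = median of the neutral control wells and 100% = twice that signal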
GAA850 FXN act = activators of GAA850 frataxin (FXN) promoter | HEK293 lucGAA850 FXN promoter luciferase reporter, 24 h; percent of 10 µM SAHA response | activation, % at 6 µM | hit rate 0.56% among 360,000 | AID 540364;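 active means activation above the average of all compounds screened plus 3 SD, cutoff fixed separately per campaign, cut at about 7.5% in these data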;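 further: 0% = DMSO wells and 100% = 10 µM SAHA wells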
HSF1 inh = HSF1 inhibition; NIH3T3-HGL HSE-luciferase, MG132-induced, luminescence 8 h; hits give low values; hit rate 0.77% among 300,000; activity change, negative = inhibition, % at 7.5 µM (by protocol);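 active means more than half of replicate wells show activity change below -50%, luminescence cut by over half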;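 further: luciferase reports HSF-1 transcriptional activity via heat shock element; 0% = median of DMSO wells and -100% = zero luminescence signal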
AHR act = human AHR activation; P35869; AHR-responsive luciferase reporter cells, luminescence; activation, % at 5 µM; hit rate 2.5% among 320,000; AID 2796; in the data active means activation above about 47%;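 further: 0% = vehicle wells and 100% = reference agonist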
Target sequence (P35869 whole entry, looked up): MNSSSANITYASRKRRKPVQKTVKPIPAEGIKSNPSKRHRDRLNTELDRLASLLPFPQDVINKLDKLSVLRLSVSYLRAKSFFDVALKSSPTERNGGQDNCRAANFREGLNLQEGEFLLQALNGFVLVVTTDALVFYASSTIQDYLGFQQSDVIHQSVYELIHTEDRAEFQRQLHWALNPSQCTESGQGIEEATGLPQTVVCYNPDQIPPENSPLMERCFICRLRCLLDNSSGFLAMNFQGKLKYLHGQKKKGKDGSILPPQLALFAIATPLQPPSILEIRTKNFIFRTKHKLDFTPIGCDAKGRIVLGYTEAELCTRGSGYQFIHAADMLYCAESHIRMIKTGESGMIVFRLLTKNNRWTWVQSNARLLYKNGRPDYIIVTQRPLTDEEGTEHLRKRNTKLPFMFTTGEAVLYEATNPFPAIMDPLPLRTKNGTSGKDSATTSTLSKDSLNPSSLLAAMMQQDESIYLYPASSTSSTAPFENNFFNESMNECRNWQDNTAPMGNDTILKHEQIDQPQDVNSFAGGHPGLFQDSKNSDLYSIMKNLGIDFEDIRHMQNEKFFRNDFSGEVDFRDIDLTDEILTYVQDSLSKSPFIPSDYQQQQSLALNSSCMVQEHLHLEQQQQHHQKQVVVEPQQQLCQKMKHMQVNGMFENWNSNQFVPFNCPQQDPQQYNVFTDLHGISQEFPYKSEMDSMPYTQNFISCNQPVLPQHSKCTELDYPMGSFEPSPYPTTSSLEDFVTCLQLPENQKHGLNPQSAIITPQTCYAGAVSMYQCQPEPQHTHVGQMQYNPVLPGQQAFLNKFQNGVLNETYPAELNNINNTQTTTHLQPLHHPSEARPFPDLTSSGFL
Starred values were filed as active, the others as inactive; ? = inconclusive; nt = not tested or not shown.

SMILES	HSF-1 act	GAA850 FXN act	HSF1 inh	AHR act
O=C(/C=N/NC(=O)c1ccccc1Br)c1ccccc1	59*	2	12	-1
NC1=NC(=O)/C(=C\C=C\c2ccccc2)S1	15	4	1	-2
C=CCn1c(SCC(=O)NCC)nnc1-c1cc2c(s1)CCC(CC)C2 (configuration not stated)	30	4	19	4
CC(=O)Nc1ccc(NC(=O)CN(c2ccc(C34CC5CC(CC(C5)C3)C4)cc2)S(C)(=O)=O)cc1	-2	9.5*	13	0
CCOc1ccc(CC(=O)N2CCC3(CC2)NCCc2[nH]cnc23)cc1	-71	1	-62*	1
Fc1ccc(NC(=S)NCCc2ccc(Cl)cc2)cc1	8	3	4	3
Cc1ccc(-c2nc(-c3cccnc3)no2)c(C)c1	57*	4	21	47
CNC(=O)/C(C#N)=C/c1ccc(-c2ccc(Cl)cc2)o1	73*	7	30	11
CCOC(=O)C1CCN(CCCSc2ccc(Cl)cc2)CC1	6	1	-6	2
OCC1(CCOc2ccccc2)CCN(C2Cc3ccccc3C2)CC1	19	1	-4	8
O=C1NCC(Nc2ccc(Cl)cc2)C(=O)N1 (configuration not stated)	nt	1	nt	nt
O=C(N/N=C/c1c[nH]c2ccccc12)c1sc2ccccc2c1Cl	-33	1	-15	50*
Cn1ncc2c(O/N=C(\N)c3ccc(C(F)(F)F)cc3)ncnc21	45	3	6	37
COc1ccccc1NC(=O)CC(=O)c1ccccc1	1	2	-4	6
CC(/C=C1\SC(=S)N(CCCC(=O)Nc2ccc(C(=O)O)cc2)C1=O)=C\c1ccccc1	61*	-4	11	-4
CCOC(=O)CSc1ccc(-c2nc3ccccc3[nH]2)cn1	15	1	4	14
Cc1ccc(C(=O)Oc2oc(-c3ccco3)nc2C=Nc2ccc(Cl)cc2)cc1	86*	2	53	21
O=S(=O)(Cc1nc2ccccc2s1)c1ccccc1	59*	3	29	34
O=C(NC1CCCCC1)C(Cc1ccccc1)NS(=O)(=O)c1cccs1 (configuration not stated)	-15	2	-3	0
COc1ccc(-c2csc(-n3cccn3)n2)cc1	61*	2	29	8
CN(C(=O)c1ccccc1)c1nc2ccccc2s1	65*	-1	29	-2
Cc1ccc(N(NC(=O)C(O)(c2ccccc2)c2ccccc2)C(=O)CCl)cc1	75*	-5	72	-1
c1ccc(SCc2nc(-c3ccccn3)no2)cc1	?	6	40	-3
Cc1ccc(S(=O)(=O)NNC(=O)C23CCC(CC2)C3)cc1	nt	-2	nt	nt
Clc1cccc(Nc2ncnc3ccc(Br)cc23)c1	-33	-8	-32	41
SMILES	HSF-1 act	GAA850 FXN act	HSF1 inh	AHR act
O=C1C=C(Nc2ccccc2)c2ccccc2C1=O	49	1	47	nt
COc1ccc(Nc2cc(C)nc3ncnn23)cc1Cl	7	0	1	68*
Cc1ccccc1NC(=O)c1ccc(C)c(S(=O)(=O)Nc2cccnc2)c1	-7	-2	-2	-2
O=C(C#Cc1ccccc1)c1ccccc1	nt	9.3*	nt	nt
Cc1ccc(N=Nc2c(N)nn3c(N)c(C#N)c(C)nc23)cc1	27	0	-2	75*
Cc1cc(C)nc(NNC2=CC(=[N+]3CCCCC3)CC(C)(C)C2)n1	-77	0	-71*	3
COc1cccc(-c2nnc(-c3ccco3)o2)c1	74*	2	43	51*
COc1ccc(NC(=O)c2cc(-c3cc(F)ccc3OC(C)C)n[nH]2)c(OC)c1	nt	1	nt	nt
Oc1ccc(/C=N/Nc2ncnc3nc[nH]c23)cc1	9	6	-7	4
Clc1ccc(Cn2ccc(-c3ccc4c(c3)OCO4)n2)cc1Cl	25	2	12	51*
CC1=C(C(=O)Nc2ccc(C)cc2)C(c2ccc(C)o2)C2=C(CC(C)(C)CC2=O)N1 (configuration not stated)	-71	0	-62*	10
